The values below come from PubChem BioAssay (NCI).

What all share (assay): NCI-60 one-dose screen, 48 h (100 = growth as untreated, 0 = no growth, -100 = all killed)
Common to all, as to details: 10 µM unless noted

The subject of assay [1] is HCT-15 colon.
Assay [2] has as its system HT29 colon.
The subject of assay [3] is SNB-19 CNS.
For assay [4], the system named is U251 CNS.
For assay [5], the system named is PC-3 prostate.
Assay [6] concerns SK-MEL-5 melanoma.
The subject of assay [7] is UACC-62 melanoma.
The subject of assay [8] is LOX IMVI melanoma.
Assay [9] deals with SK-MEL-28 melanoma.
The test system of assay [10] is SK-MEL-2 melanoma.
Assay [11] concerns EKVX NSCLC.
Assay [12] deals with SN12C renal.
The subject of assay [13] is UO-31 renal.
The subject of assay [14] is TK-10 renal.
Assay [15] concerns ACHN renal.
For assay [16], the system named is A498 renal.
The subject of assay [17] is CCRF-CEM leukemia.
In assay [18] the test system is MOLT-4 leukemia.
The test system of assay [19] is SR leukemia.
Assay [20] has as its system SNB-75 CNS.

About 83,000 compounds went through this panel and 20% of them were active in at least one assay; those are over-represented in the sample as a whole.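 Percent growth is the endpoint: 0 to 100 indicates growth inhibition (40 means 60% inhibition), 0 means no net growth, and negative values indicate cell death.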 Values without a mark were called inactive. The source made the active and inactive calls. Rule for the calls: active = growth percent below 10; inactive = the rest.

Take `COc1ccc(N(C)c2nc(Cl)nc3ccn(C)c23)cc1`: the growth in [1] is 12.6%; in [2], -2.47% (active); in assay [3], 25.3%; in assay [4], 3.67% (active); in assay [5] it was 16.1%; in assay [6] it was -44.2% (active). In addition, the growth in assay [7] is 39.1%; in assay [8], 27.6%; in assay [9], 49.2%; in [10], 19.3%; in assay [11] it was 43.1%; in [12], 23%. Besides, the growth in assay [13] was 45%; in assay [14] it was 67.7%; in [15] it was 21.9%; in assay [16] it was -9.23% (active); in assay [17], 8.02% (active); in [18], 9.94% (active). Further, the growth in assay [19] was 11.3%.

On to `[2H]c1nc(Nc2ncc3cc(C(=O)N(C)C)n(C4CCCC4)c3n2)c([2H])c([2H])c1N1C([2H])([2H])C([2H])([2H])NC([2H])([2H])C1([2H])[2H]`, for which the growth in assay [1] is 79.9%; in assay [2], 27.6%; in assay [20], 69.7%; in assay [3] it was 61.5%; in assay [4] it was 56.1%; in assay [6], 72.3%. Also, the growth was 64.6% in [7]; 40.2% in assay [8]; 84.2% in assay [9]; 83.9% in assay [10]; 64.4% in assay [11]; 67.9% in assay [12]. Also, the growth in assay [13] is 52.5%; in assay [14], 37%; in [15], 47.1%; in assay [16], 76.8%; in [17] it was 38.5%; in [18] it was 5.14% (active). Moreover, the growth in assay [19] was 26.6%.

As to `O=C(NC[C@H](O)CN1CCc2ccccc2C1)c1cc(NC2COC2)ncn1`, the growth in assay [1] is 103%; in assay [2], 86.9%; in [20], 74%; in [3] it was 99%; in [4] it was 102%; in [6], 107%. Further, the growth is 91.8% in assay [7]; 93.9% in assay [8]; 88.3% in assay [9]; 94.4% in [10]; 111% in [11]; 95.5% in [12]. Besides, the growth in assay [13] was 78.2%; in assay [14], 96.4%; in [15], 95.9%; in [16], 116%; in assay [17] it was 98.3%; in assay [18] it was 88%. Besides, the growth in [19] is 97.2%.

Consider `O=C(CSC(=S)N1CCCCC1)Nc1ccccc1`, for which the growth was 99.1% in [1]; 91.2% in [2]; 93.1% in assay [20]; 99.6% in assay [3]; 97.6% in [4]; 97.5% in assay [6]. Besides, the growth in [7] is 91.6%; in [8], 94.2%; in [9] it was 104%; in assay [10], 92.1%; in [11], 106%; in [12] it was 106%. Besides, the growth in assay [13] was 86.5%; in assay [14], 85.8%; in assay [15] it was 98.8%; in assay [16] it was 99.5%; in [17], 89.9%; in assay [18] it was 86.5%. In addition, the growth in assay [19] was 87.1%.

As for `COc1ccc(C(=O)c2cc(OC)c(OC)c(OC)c2)cc1OC(=O)C(Cl)(Cl)Cl`, the growth was 8.84% (active) in assay [1]; 13.4% in assay [2]; 58% in assay [20]; 23.5% in assay [3]; 5.44% (active) in assay [4]; -24.1% (active) in [6]. In addition, the growth was 39.8% in assay [7]; 15.1% in assay [8]; 51.6% in [9]; 29.8% in assay [10]; 61.3% in assay [11]; 30.9% in assay [12]. Besides, the growth in assay [13] was 39.1%; in assay [14], 65.6%; in [15], 31.8%; in assay [16] it was 46.5%; in [17] it was 8.37% (active); in assay [18] it was 11.8%. For the same compound, the growth in assay [19] is 6.59% (active).

Take `C[C@@H]1C(=O)[C@@H]2C[C@@H](O)[C@@H](O)C[C@]2(C)[C@H]2CC[C@@]3(C)C(=C12)CC[C@@H]3[C@@](C)(O)[C@H](O)CCC(C)(C)O`: the growth was 107% in assay [1]; 97.6% in assay [2]; 108% in [20]; 104% in assay [3]; 96.6% in assay [4]; 98.1% in assay [6]. Moreover, the growth in assay [7] was 97.8%; in [8], 101%; in assay [9], 113%; in [10] it was 108%; in assay [11] it was 113%; in assay [12] it was 104%. Also, the growth is 89% in [13]; 95.9% in assay [14]; 117% in assay [15]; 67.2% in [16]; 89.5% in assay [17]; 87.3% in assay [18]. Further, the growth in assay [19] was 97.4%.

`COc1cccc(NC(=O)Nc2ccc(Oc3ncnc4[nH]c(C)c(C)c34)cc2)c1`: the growth in assay [1] is 87.9%; in assay [2] it was 75.4%; in [20], 87.2%; in assay [3], 89.7%; in assay [4], 76.9%; in assay [6], 88%. In addition, the growth is 74.2% in assay [7]; -54.9% (active) in [8]; 103% in assay [9]; 100% in [10]; 102% in [11]; 74.5% in [12]. The growth in [13] is 86.1%; in [14] it was 114%; in assay [15], 73.6%; in [17], 76.4%; in [18], 56.9%; in assay [19], 10.5%.

In the case of `Cc1ccc(-c2nc(C#N)c(S(=O)(=O)N(C)CCO)o2)cc1`, the growth in assay [1] is 37.6%; in assay [2], 28.1%; in assay [20] it was 101%; in [3], 86.5%; in [4] it was 83.7%; in assay [6] it was 71.4%. Also, the growth in assay [7] was 62.4%; in assay [8], 41.9%; in [9] it was 82%; in assay [10] it was 80.4%; in assay [11], 107%; in [12], 51%. Moreover, the growth in assay [15] was 60.7%; in [16], 114%; in [17], 2.67% (active); in assay [18], 7.32% (active); in assay [19] it was 10.8%.

Consider `COc1ccc2nc(-c3ccc(Cl)cc3)cc(-c3nnc(SCC(=O)Nc4ccc(/C(C)=N\O)cc4)o3)c2c1`, for which the growth in assay [1] is 23.6%; in assay [2], 24.5%; in assay [20], 39.9%; in assay [3], -18.2% (active); in assay [4], -15.2% (active); in assay [6], 71.5%. For the same compound, the growth in [7] was 45.2%; in assay [8], 25.3%; in assay [9], 72.6%; in [10], 63.8%; in [11] it was 35.4%; in assay [12], -7.09% (active). Moreover, the growth in [13] is 77.8%; in [14], 79.4%; in assay [15] it was 65.6%; in [16] it was 64%; in assay [17], 31.1%; in [18], 12.4%. Moreover, the growth in assay [19] was 6.61% (active).

For the compound `COc1ccc2nc3c(n2c1)C(=O)C(=O)c1ccccc1-3`, the growth was -60.2% (active) in assay [1]; 64% in assay [2]; -54.4% (active) in [20]; -30.9% (active) in assay [3]; -59.4% (active) in assay [4]; -99.5% (active) in assay [6]. The growth in [7] was -91.1% (active); in [8], -68.4% (active); in assay [9], -83.2% (active); in assay [10] it was -74.7% (active); in [11], -53.6% (active); in assay [12], -88.1% (active). Besides, the growth in [13] was -64.4% (active); in [15], -51.3% (active); in [16], 68.7%; in assay [17] it was 20.8%; in assay [18], 2.85% (active); in assay [19] it was -1.54% (active).

Regarding `COc1ccc2nc(-c3ccc(OC)c(OC)c3)cc(-c3nnc(SCC(=O)Nc4ccc(C(C)=O)cc4)o3)c2c1`, the growth in assay [1] was 100%; in [2] it was 105%; in [20], 91.6%; in [3] it was 101%; in assay [4] it was 97.7%; in [6] it was 94.1%. Also, the growth in [7] was 102%; in [8], 102%; in [9] it was 113%; in assay [10], 100%; in assay [11], 108%; in assay [12] it was 98.8%. The growth was 91.7% in assay [13]; 109% in assay [14]; 101% in [15]; 93.6% in [16]; 94.8% in [17]; 95.5% in [18]. For the same compound, the growth in assay [19] was 88.8%.
